PLK1 PBD block – qHTS for Inhibitors of PLK1-PDB (polo-like kinase 1 - polo-box domain): Primary Screen; Serine/threonine-protein kinase PLK1 (Homo sapiens), P53350; hit rate 2.8% among 360,000; Plk1 PBD binding of FITC phosphopeptide, fluorescence polarization; AID 720504, 2013; Potency, µM, for the others: max response, negative = inhibition, usual class: inhibitors; note: potency is the fitted concentration of half-maximal effect; series mostly up to about 57 µM; % is set by controls: 0 for no effect and ±100 for the full control effect; nearly all actives have a fitted effect of over 65% in size
PI5P4K alpha inh – qHTS for Inhibitors of phosphatidylinositol 5-phosphate 4-kinase (PI5P4K). hit rate 1.2% among 330,000. max response, %. PI5P4Kalpha enzyme, ADP-Glo luminescence, 60 min; active compounds read low. AID 652105, 2013; active = max response of -50% or lower; inconclusive = between -30% and -50%; inactive = -30% or higher; note: value at the top dose of about 77 µM; % is set by controls: 0 for no effect and ±100 for the full control effect
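ADP-Glo luminescence end-point after a 60 min room-temperature kinase reaction. PI5P4Kalpha and substrate in HEPES pH 7.4 buffer with EGTA, 0.1% CHAPS and 5% DMSO; ATP at 5 microM final.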
FEN1 inh-1 – qHTS Assay for the Inhibitors of Human Flap endonuclease 1 (FEN1) | P39748 | Recombinant FEN1 flap cleavage, fluorescence, 15 min | Potency, µM (doses to about 114 µM), for the others: at the highest dose activity change, negative = inhibition, hits mostly inhibitors | hit rate 0.35% among 390,000 | AID 588795, 2011; note: potency is the fitted concentration of half-maximal effect; % is set by controls: 0 for no effect and ±100 for the full control effect; nearly all actives have a fitted effect of over 65% in size
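Nuclease activity of 10 nM FEN1 was measured after 15 min of room-temperature exposure to titrated compounds, by adding 50 nM flap substrate and reading plates at 0 and 15 min.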
VDR inh – Inhibitors of the vitamin D receptor (VDR): qHTS; Potency, µM, without a hit: max response, negative = inhibition, most hits filed as inhibitors; VDR-SRC2-3 peptide fluorescence polarization, 2 h; Vitamin D3 receptor (Homo sapiens), P11473; AID 504847, 2011; hit rate 0.93% among 400,000; note: potency is the fitted concentration of half-maximal effect; % is set by controls: 0 for no effect and ±100 for the full control effect
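The screen uses fluorescence polarization to detect compounds that interfere with recruitment of the SRC2-3 coactivator peptide to VDR; plates are read after 2 h at room temperature.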
TCR activator – Activators of T cell receptors: qHTS campaign. primary human leukocytes, anti-CD3, IL-2 HTRF, 48 h. Potency, µM (titrated, usually from 9.22 µM), for inactives: top-dose activation of IL-2 secretion, most hits filed as activators. 330,000 tested, under 10 active; note: % of control where 0% means no effect
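Primary human leukocytes receive a-CD3 beads and test compound and are incubated 48 hr. Secreted IL-2 is then assayed by HTRF, measuring 665nm acceptor emission after 320nm excitation of the europium donor.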
WRN helicase inh-1 – qHTS for Inhibitors of WRN Helicase; Bifunctional 3'-5' exonuclease/ATP-dependent helicase WRN (Homo sapiens), Q14191; WRN helicase unwinding, fluorescent forked duplex, kinetic; Potency, µM (highest dose often 114 µM), for the others: top-dose activity change, negative = inhibition, usual class: inhibitors; hit rate 0.46% among 360,000; note: potency is the fitted concentration of half-maximal effect; % is set by controls: 0 for no effect and ±100 for the full control effect; nearly all actives have a fitted effect of over 55% in size
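WRN at 20 nM final was preincubated with compound for 15 min at room temperature; reaction started with 100 nM forked duplex oligonucleotide carrying fluorophore and quencher plus 2 mM ATP (final). Unwinding followed kinetically by red fluorescence (ex 525/em 598 nm).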
FEN1 inh-2 – qHTS Assay for the Inhibitors of FEN1: Confirmatory Assay for Cherry-picked Compounds; shares compounds with FEN1 inh-1; hit rate 79% among 880; FEN1 flap cleavage, TAMRA/BHQ2 fluorogenic DNA substrate; Potency, µM, most hits filed as inhibitors; note: potency is the fitted concentration of half-maximal effect; nearly all actives have a fitted effect of over 60% in size
WRN helicase inh-2 – qHTS for Inhibitors of WRN Helicase: Confirmatory Assay for Cherry-picked Compounds | shares compounds with WRN helicase inh-1 | WRN helicase DNA unwinding, fluorescence kinetic | Potency, µM (doses to about 57.1 µM), for inactives: top-dose activity, negative = inhibition, most hits filed as inhibitors | hit rate 63% among 610; note: potency is the fitted concentration of half-maximal effect; nearly all actives have a fitted effect of over 65% in size
TO DNA binding – qHTS for Inhibitors of WRN Helicase: Thiazole Orange DNA Binding Counterscreen. shares compounds with WRN helicase inh-1. thiazole orange DNA binding displacement, fluorescence. Potency, µM (highest dose often 57.1 µM), for the others: top-dose activity change, negative = inhibition, hits mostly inhibitors. hit rate 10% among 610;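 note: drop in dye fluorescence marks compound binding to DNA; potency is the fitted concentration of half-maximal effect; % is set by controls: 0 for no effect and ±100 for the full control effect; nearly all actives have a fitted effect of over 60% in size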
BLM counter – qHTS for Inhibitors of WRN Helicase: BLM Helicase Counterscreen for WRN Inhibitors; shares compounds with WRN helicase inh-1; Recombinant BLM helicase DNA unwinding, red fluorescence; Potency, µM (series often up to 57.1 µM), for inactives: at the top dose activity change, negative = inhibition, usual class: inhibitors; hit rate 60% among 610; AID 720503, 2013; note: potency is the fitted concentration of half-maximal effect; nearly all actives have a fitted effect of over 60% in size
Numbers without * were called inactive; ? = inconclusive; / = no result given; [ ] = remark or other dose. Shown are actives, neighbours in structure and some others; about 3.7% of the full set was active somewhere. Unless noted, calls come from the whole dose curve; as a rule, active = well fitted curve in the direction sought with a large enough effect; inconclusive = small, poorly fitted or top-dose-only effect, or another doubt; inactive = no such curve, though single readings can be large; an effect the other way counts as inactive or inconclusive.

SMILES | PLK1 PBD block | PI5P4K alpha inh | FEN1 inh-1 | VDR inh | TCR activator | WRN helicase inh-1 | FEN1 inh-2 | others
CCCN(CCC)CCCNC(=O)c1cc2c(-c3ccc(OC)c(OC)c3)nn(C)c2s1 | 2% | -1 | 28µM* | -3% | 7% | -6%[11.6 µM] | 27* | WRN helicase inh-2=19µM*;TO DNA binding=-30%;BLM counter=?
CCOc1c(Cl)cc(CNc2ccc3[nH]c(=O)[nH]c3c2)cc1OC | / | / | -4% | 6% | / | / | /
CCOc1ccc(NC(=O)CSC2=Nc3ccccc3C3=NC(CC(=O)NCc4cccs4)C(=O)N23)cc1 (stereo unspecified) | / | / | -5% | -5% | / | / | /
Cc1cccc(-n2nc(C)c(C(=O)Nc3cc(C)ccc3C)c2-n2cccc2)c1 | / | / | -3% | -2% | / | / | /
Oc1ccc(-c2n[nH]c(=S)n2-c2ccc3c(c2)OCCO3)c(O)c1 | -27% | ? | -8% | -1% | 1%[46.1 µM] | -7%[11.6 µM] | /
COc1ccccc1N1CCN(C(=O)COc2ccc(C)cc2Br)CC1 | -2% | -1 | -21% | -1% | 4% | -6% | /
Cc1nc2ccc(S(=O)(=O)N(C)CC(=O)Nc3ccc(C(C)C)cc3)cc2s1 | / | / | -2% | 7% | / | / | /
O=C(CCN1C(=O)/C(=C\C=C\c2ccccc2)SC1=S)Nc1ccc(C(=O)O)cc1 | 24µM* | ? | -19% | ? | -2% | 56µM* | ?
O=C(O)c1cc(O)c2c(c1)C(=O)c1cc(O)cc(O)c1C2=O | ? | -86* | ? | -15% | 0% | ? | ?
C/C=C/c1ccc(OCCCNC(C)CC)c(OC)c1 (stereo unspecified) | ? | 6 | -14% | -13% | 0% | ? | / | WRN helicase inh-2=2%;TO DNA binding=-2%;BLM counter=3%
O=C(N/N=C1/C(=O)c2cccc3cccc1c23)c1ccc(Cl)cc1 | ? | -20 | 79µM* | 4% | 3% | 16µM* | / | WRN helicase inh-2=6.1µM*;TO DNA binding=19µM*;BLM counter=2.2µM*
CCN(C(=O)COC(=O)c1ccc([N+](=O)[O-])o1)C1CCCCC1 | -19% | -4 | -16% | 1% | / | 18% | 17*
CCOC(=O)/C=C1/N(C)c2ccccc2C1(C)C | -8% | 6 | 3% | -2% | 2% | -10% | /
Cc1ccc(S(=O)(=O)N2CCN(c3nc(Nc4ccccc4O)nc4ccccc34)CC2)cc1 | / | / | 4% | / | / | / | /
CC(=O)Oc1cc(C(=O)OCC(=O)N2CCc3ccccc3C2)cc(OC(C)=O)c1OC(C)=O | ? | -13 | 25µM* | ? | 4%[46.1 µM] | 18µM* | 24* | WRN helicase inh-2=27µM*;TO DNA binding=-5%;BLM counter=22µM*
O=c1c(N2CCN(c3ccccc3)CC2)csc2ccc(Cl)cc12 | / | / | -13% | 12% | / | / | /
O=c1[nH]c(=S)[nH]c2n[nH]nc12 | / | / | -22% | / | / | / | /
O=C(O)c1ccc(-n2cccc2/C=C2\SC(=O)N(Cc3ccc(Cl)cc3)C2=O)cc1 | / | / | / | / | / | / | 76* | WRN helicase inh-2=9.6µM*;TO DNA binding=-28%;BLM counter=8.6µM*
O=C(O)c1cccc(-c2ccc(/C=c3/sc4nc5ccccc5n4c3=O)o2)c1 | 0% | ? | 13µM* | -6% | -1% | 40µM* | 76* | WRN helicase inh-2=4.8µM*;TO DNA binding=?;BLM counter=1.9µM*
O=C(N/N=C/c1cn(Cc2cccc(F)c2)c2ccccc12)c1cc(O)cc(O)c1 | 19µM* | -104* | 22µM* | 34% | 3% | 20µM* | 60* | WRN helicase inh-2=5.4µM*;TO DNA binding=24µM*;BLM counter=2.2µM*
Cc1nn(-c2ccccc2)c(NC(=O)NS(=O)(=O)c2ccc(Cl)cc2)c1C#N | / | / | / | 5% | / | / | /
CSc1cc2c(s1)c1cnn(Cc3cccc(N)c3)c(=O)c1n2C | / | / | / | / | / | / | / | WRN helicase inh-2=-12%;TO DNA binding=-8%;BLM counter=?
Nc1c(C(=O)O)ccc2c1C(=O)c1ccccc1C2=O | -4% | -69* | 50µM* | -10% | -3% | ? | 34*
COc1cc(C(=S)N2CCN(c3ccccc3Cl)CC2)cc(O)c1O | 17µM* | -58* | ? | ? | 0% | ? | 15*
COc1cc2[nH]c3c(N4CCN(c5ccccn5)CC4)ncnc3c2cc1OC | 0% | -20 | 28µM* | -7% | -5% | ? | 24*
SMILES | PLK1 PBD block | PI5P4K alpha inh | FEN1 inh-1 | VDR inh | TCR activator | WRN helicase inh-1 | FEN1 inh-2 | others
CCN(CC)c1ccc(/C=C(\C#N)c2ccccn2)cc1 | -7% | -6 | -13% | -16% | 5%[46.1 µM] | ? | /
CCN(CC)CCn1c2ccccc2c2cnc(N)c(C#N)c21 | -8% | 1 | ? | -4% | 3% | -8%[57.1 µM] | 21*
CC(NC(=O)c1cnn2c1NC(=C1CC1)C=C2C(F)F)c1ccncc1 (stereo unspecified) | / | / | 11% | / | / | / | /
CCCS(=O)(=O)Nc1ccc(Nc2c3ccccc3nc3ccccc23)c(OC)c1 | 0% | 0 | ? | -1% | -12% | -35% | /
Cc1ccc(S(=O)(=O)N2CCN(c3nc(-c4cccs4)nc(C)c3C)CC2)cc1 | / | / | -10% | -25% | / | / | /
Cc1ccc(-n2ncc(-c3nnc(SCC(=O)NC4CCCC4)o3)c2N)cc1C | -7% | -6 | 7% | 0% | 3% | -6% | /
O=C(O)c1ccccc1NS(=O)(=O)c1ccc(NN=Cc2ccccc2F)c([N+](=O)[O-])c1 | 24µM* | ? | ? | ? | 12% | 79µM* | 76* | WRN helicase inh-2=24µM*;TO DNA binding=?;BLM counter=22µM*
